# Data: the supplement of paper PMC9135407
# Several values for one entry are separate records, joined by “and”; a condition that tells them apart may be missing. Equal entries are not always repeated. Structures can show the parent of a compound that is named as a salt. The whole screen tested about 5,800 compounds, of which about 620 (11%) showed activity.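 Rule for the calls: active = score above a cut-off or among the top three wells of a plate; in these data no inactive exceeds 0.85.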 The list comes from a sample in which actives are over-represented; it also holds similar structures and randomly drawn compounds.
# Tested on: primary human hepatic stellate cells (donor 1)
# Experiment: scaled lipid accumulation score (0 = DMSO-like, 1 = nortriptyline-like); higher = stronger HSC inactivation (lipid re-accumulation), active = hit call of the paper
# Conditions: 48 h
# [1] = library stock concentration: 3.33 mM
# [2] = library stock concentration: 10 mM
# [3] = library stock concentration: 1 mM
smiles,measurement,setting,value
C[C@H]1[C@H](OC(=O)CCC(=O)O)O[C@@H]2O[C@@]3(C)CC[C@H]4[C@H](C)CC[C@@H]1[C@@]24OO3 [Artesunate],scaled lipid accumulation score,[1],0.009 (inactive)
same,scaled lipid accumulation score,library stock concentration: 5.2 mM,≤ 0 (inactive)
same,scaled lipid accumulation score,[2],≤ 0 (inactive)
C[C@H]1[C@H](OC(=O)CCC(=O)O)O[C@@H]2O[C@@]3(C)CC[C@H]4[C@H](C)CC[C@@H]1[C@@]24OO3,scaled lipid accumulation score,[2],≤ 0 (inactive)
C/C=C/C/C=C/CCC(=O)[C@H]1O[C@H]1C(N)=O [Cerulenin],scaled lipid accumulation score,[3],≤ 0 (inactive)
same,scaled lipid accumulation score,library stock concentration: 22.4 mM,0.518 (inactive)
CCCCCC(O)C=CC1C=CC(=O)C1CCCCCCC(=O)O (stereo not drawn) [15-epi Prostaglandin A1],scaled lipid accumulation score,[3],≤ 0 (inactive)
CCCCCC(O)C=CC1C=CC(=O)C1CCCCCCC(=O)O (stereo not drawn) [8-iso Prostaglandin A1],scaled lipid accumulation score,[3],≤ 0 (inactive)
N[C@@H](Cc1c[nH]cn1)C(=O)O [L-Histidine hydrochloride],scaled lipid accumulation score,[2],≤ -0.07 (inactive)
"COC1=CC(=O)C=C(OC)C1=O [2,6-dimethoxyquinone]",scaled lipid accumulation score,[2],0.299 (inactive)
"CC(C)NCC(O)c1ccc(O)c(O)c1 (single isomer, unassigned; (-)) [(-)-Isoproterenol hydrochloride]",scaled lipid accumulation score,,≤ 0 (inactive)
same,scaled lipid accumulation score,[2],≤ -0.055 (inactive)
CC[C@H]1C(=O)OC[C@@H]1Cc1cncn1C [Isopilocarpine nitrate],scaled lipid accumulation score,[2],≤ 0 (inactive)
COc1cccc(OC)c1OCCNCC1CSc2ccccc2O1 (stereo not drawn) [Benoxathian hydrochloride],scaled lipid accumulation score,[2],0.629 (inactive)
CC1(C)CC(Nc2nccc(-c3cnn(-c4ccccc4)c3)n2)CC(C)(C)N1,scaled lipid accumulation score,[2],0.799 (active)
CCCn1ncc(-c2ccnc(NC3CC(C)(C)NC(C)(C)C3)n2)c1C,scaled lipid accumulation score,[2],0.86 (active)
C[C@@H]1O[C@@H](O[C@H]2[C@H](Oc3cc(O)c(C(=O)CCc4ccc(O)cc4)c(O)c3)O[C@H](CO)[C@@H](O)[C@@H]2O)[C@H](O)[C@H](O)[C@H]1O [Naringin Dihydrochalcone],scaled lipid accumulation score,[1],≤ 0 (inactive)
same,scaled lipid accumulation score,[2],0.078 (inactive)
O=C(O)CCC/C=C\C[C@@H]1CO[C@H](C(F)(F)F)O[C@@H]1c1ccccc1O,scaled lipid accumulation score,[2],≤ 0 (inactive)
"CCCCCCCC/C=C\CCCCCCCC(=O)OC[C@H](CO)OC(=O)CCCCCCC/C=C\CCCCCCCC [1,2-Dioleoyl-sn-glycerol]",scaled lipid accumulation score,[3],≤ 0 (inactive)
CCN(CC)CCCC(C)Nc1c2ccc(Cl)cc2nc2ccc(OC)cc12 (stereo not drawn) [Quinacrine 2HCl dihydrate],scaled lipid accumulation score,library stock concentration: 5 mM,0.876 (active)
CCN(CC)CCCC(C)Nc1c2ccc(Cl)cc2nc2ccc(OC)cc12 (stereo not drawn) [Quinacrine dihydrochloride],scaled lipid accumulation score,[2],0.536 (inactive)
CCN(CC)CCCC(C)Nc1c2ccc(Cl)cc2nc2ccc(OC)cc12 (stereo not drawn) [Quinacrine hydrochloride],scaled lipid accumulation score,[2],0.586 (inactive)
CCN(CC)CCCC(C)Nc1c2ccc(Cl)cc2nc2ccc(OC)cc12 (stereo not drawn) [Quinacrine 2HCl],scaled lipid accumulation score,[1],0.307 (inactive)
same,scaled lipid accumulation score,[2],0.325 (inactive)
CCN(CC)CCCC(C)Nc1nc(C)cc(Nc2ccc3nc(C)cc(N)c3c2)n1 (stereo not drawn),scaled lipid accumulation score,[1],≤ -0.009 (inactive)
same,scaled lipid accumulation score,[2],0.217 (inactive) and 0.086 (inactive)
CCN(CC)CCCC(C)Nc1c2ccc(Cl)cc2nc2ccc(OC)cc12 (stereo not drawn) [Quinacrine dihydrochloride dihydrate],scaled lipid accumulation score,,0.288 (inactive)
